# The whole screen tested about 1,000 compounds, of which about 150 (15%) were called active.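 Rule for the calls: active = activity change at least 3 SD of negative controls below their mean in both duplicate wells; inactive = the rest.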 The sample as a whole holds a higher share of actives than the screen did.
# Biological target: Potassium voltage-gated channel subfamily KQT member 1 (Homo sapiens) (UniProt P51787)
# Test: KCNQ1 thallium flux decrease by hits – cell-based, FluxOR thallium flux, counter-screen for KCNQ2 inhibitor project (AID 493026);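 note: CHO cells stably transfected with KCNQ1 and depolarized by potassium stimulus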;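 for activity change, negative = inhibition: peak minus minimum fluorescence over baseline after thallium addition; 0% = vehicle negative control and -100% = blank without thallium stimulus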
# Details: KCNQ1-expressing cells, FluxOR thallium flux fluorescence, at 10 µM; stronger effect = lower value
# Sequence of Potassium voltage-gated channel subfamily KQT member 1 (Homo sapiens) (P51787 whole entry, looked up): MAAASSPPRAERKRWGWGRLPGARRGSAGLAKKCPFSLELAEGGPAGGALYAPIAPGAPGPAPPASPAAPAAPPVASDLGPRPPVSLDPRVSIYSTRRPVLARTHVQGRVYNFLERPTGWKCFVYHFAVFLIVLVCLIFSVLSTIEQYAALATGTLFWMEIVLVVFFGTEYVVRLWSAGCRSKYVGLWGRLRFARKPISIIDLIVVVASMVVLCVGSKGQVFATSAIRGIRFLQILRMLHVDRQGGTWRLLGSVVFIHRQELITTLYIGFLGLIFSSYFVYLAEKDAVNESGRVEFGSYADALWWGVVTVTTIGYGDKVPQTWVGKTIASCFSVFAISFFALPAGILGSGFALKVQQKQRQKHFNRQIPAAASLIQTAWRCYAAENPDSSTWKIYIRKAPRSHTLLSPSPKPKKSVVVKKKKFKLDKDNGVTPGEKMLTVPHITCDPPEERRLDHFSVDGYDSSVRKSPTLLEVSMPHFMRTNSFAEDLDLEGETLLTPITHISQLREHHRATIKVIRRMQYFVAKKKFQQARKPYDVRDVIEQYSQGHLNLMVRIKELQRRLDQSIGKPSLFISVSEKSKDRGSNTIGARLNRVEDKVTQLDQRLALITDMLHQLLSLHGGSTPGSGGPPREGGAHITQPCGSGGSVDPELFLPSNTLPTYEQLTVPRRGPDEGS
row,Compound,"activity change, negative = inhibition"
1,CN(C)CC1Oc2ccccc2OC1(O)c1ccccc1 (configuration not stated),-30.5% (active)
2,O=C(NC(c1ccc(Cl)cc1)P(=O)(Oc1ccccc1)Oc1ccccc1)OCc1ccccc1 (configuration not stated),inactive

# — PubChem BioAssay AID493026 (Johns Hopkins Ion Channel Center, 2011)
